Reference: ChEMBL document CHEMBL4513216, “Probing the Open Global Health Chemical Diversity Library for Multistage-Active Starting Points for Next-Generation Antimalarials” (ACS Infect Dis, 2020)
Among all 69,000 compounds or so, about 8,600 (12%) showed an effect of 50% or more. This excerpt belongs to a sample that is enriched for strong results.

These molecules were tested on Plasmodium berghei (assay: Screen against P. berghei liver stage (PbLuc), transformed with Luciferase, at 10uM). Details: tested at 10 uM.
Type: functional, HepG2

Compound | INHIBITION [%]
O=C1COc2cc(C(=O)NS(=O)(=O)c3cccc(Cl)c3)ccc2N1 | 47
Cc1cnc2n(c1=O)CC(C(=O)NC1CC1)CS2 (configuration not stated) | -14.6
Cc1cc(CN2CCN(C(=O)NCc3ccc(C)s3)CC2)no1 | 18.6
Cc1csc(N2CCN(C(=O)Cc3ccc(C)s3)CC2)n1 | -23.8
Cc1ccc(C(=O)N2CCC3(CC2)CC(c2cnn(C)c2)CO3)cn1 (configuration not stated) | 39.2
Cc1ccc(CN2CC[C@@H]3[C@@H]2CCN3C(=O)Cc2cccs2)o1 | 93.7
CC(C)CN(CCc1ccccc1)Cc1nc2c(cnn2C)c(=O)[nH]1 | 29.2
COCc1cn(CC2CCN(Cc3c(C)[nH]c4ccccc34)CC2)nn1 | 15.8
CC(C)(C)c1n[nH]cc1CNC1CCC(C(F)(F)F)CC1 (configuration not stated) | -32.6
Cc1noc(C)c1C(=O)N1CCCN(Cc2nccn2C(C)C)CC1 | 4.1
Cn1cc(C[C@H]2[C@H](N3CCOCC3)CCN2C(=O)c2ccc[nH]2)cn1 | 55.5
COc1cccc(C(O)CN2CCN(c3cccc(C)c3)CC2)c1 (configuration not stated) | 16
O=C(CS(=O)(=O)Cc1cc(Cl)c2c(c1)OCCCO2)NCC1CC1 | 60.5
Cc1ccc(C(=O)Nc2cc(C(N)=O)ccc2CN(C)C)cc1Cl | 16.4
O=C(c1cc(Cl)c[nH]1)N1CCCC(c2cc(C(F)(F)F)[nH]n2)C1 (configuration not stated) | 88.2
CCN(CC)CCCNc1nc(C)nc2c1CCN(C)C2 | 5.185
COCCO[C@H]1CCN(Cc2cccnc2)[C@H]1Cc1cccnc1 | -31
CCc1nc(C2CCCN2CC(=O)N2CCCc3ccccc32)no1 (configuration not stated) | 15.3
Fc1ccc(C2(NCc3ccccc3)CCOCC2)cc1 | 4.48

Compound | INHIBITION [%]
Cc1cccc(C(=O)N2C[C@@H]3C(CC(=O)N4CCCC4)[C@@H]3C2)n1 (some centres not stated) | -2.35
COCC(=O)NC(C)Cc1cccc(OC)c1 (configuration not stated) | 15.5
CN(C)c1ccc(CNC(=O)NCCc2cn3ccccc3n2)cn1 | -10.6
COc1ccccc1-c1cc(C(=O)Nc2nc[nH]n2)[nH]n1 | -36
Cc1noc(C)c1C(=O)N[C@@H]1CCC[C@@H](Oc2ccccc2)[C@@H]1O | 17.39
CNc1cc(C)nc(C2COCCN2CCOc2ccc(F)cc2)n1 (configuration not stated) | -12.625
CS(=O)(=O)N1CCC2(CC1)COC(COc1cccnc1)C2 (configuration not stated) | -52.3
NS(=O)(=O)Cc1cccc(C(=O)N2CCCC(n3cccn3)C2)c1 (configuration not stated) | 14.815
CCCn1cc(CN2CCCC2c2nccc(CN(C)C)n2)cn1 (configuration not stated) | 25.6
CC(O)CN1CCN(C(=O)c2cccc3[nH]ncc23)CC1 (configuration not stated) | -31.8
Cc1ccc(C(=O)NS(=O)(=O)c2ccccc2Br)c(=O)[nH]1 | 44.1
O=C(CCc1ccccc1Br)NS(=O)(=O)c1ccc2c(c1)OCCO2 | 25.6
COC(=O)[C@H](CCSC)NC(=O)Cn1ccc2c(Cl)cccc21 | 25
COc1cc(N2CCC3(CC(=O)N(Cc4csc(C)n4)C3)C2)ncn1 (configuration not stated) | 58.4
CC(C)c1noc(CS(=O)(=O)CC(=O)NCc2ccccc2)n1 | 10.6
COc1cc(N2CCC3(CCCN(Cc4ccccn4)C3)C2)ncn1 (configuration not stated) | 84.7
CCOc1ccc(C(=O)NCc2ccnc(N3CCCC3)c2)cn1 | 70.5
CC(=O)N1CCO[C@@H]2CN(C(=O)NCc3cccnc3)CC[C@@H]2C1 | 12.1
CC(=O)Nc1ccc(S(=O)(=O)NC(=O)CCC2CCCO2)cc1 (configuration not stated) | 57.2

Compound | INHIBITION [%]
CCS(=O)(=O)N1CCc2nc(N3CCOCC3)nc(N(C)C)c2CC1 | 55.6
COCC1c2c(cnn2C)CCN1Cc1ccc(C)o1 (configuration not stated) | 34.4
O=S(=O)(CCCN1CCCC1Cn1cccn1)c1ccccc1 (configuration not stated) | 24
Cc1cccc(COC[C@@H]2CC[C@H]3[C@H](CCN3Cc3ccco3)O2)n1 | 43.5
Cc1ncccc1O[C@H]1CCN(C(=O)Cc2cccs2)CC[C@@H]1O | 42.9
CC1CCN(CCCNC(=O)NC(C)c2nncn2C)CC1 (configuration not stated) | 52.3
CC(NC(=O)NCCCc1n[nH]c(N)c1C#N)c1ccc(Cl)cc1 (configuration not stated) | 7.08
CCN1CCN(C(=O)NCc2cccc(-c3cnn(C)c3)c2)CC1 | 50.1
Cc1cc(C2CCNCC2)nc(-c2ccsc2)n1 | 20.2
O=C(c1ccc2cc[nH]c2c1)N1CCC(Nc2cccnn2)CC1 | 11.4
CN(C)c1nc2c(c(N3CCc4c(c(CO)nn4C)C3)n1)CCNC2 | -2.43
O=C(c1n[nH]c2c1CCC2)N1CCCC1c1nc(-c2ccccc2)no1 (configuration not stated) | -68.4
CC(C)(C)OC(=O)N1CCCN1C(=O)c1cccc2cc[nH]c12 | 56.5
CN1CCCC1c1nnc2n1CCN(S(=O)(=O)c1ccccc1Cl)CC2 (configuration not stated) | -12.252
COCCOc1ncccc1NCc1nc2ccccc2n1C | -16
Cc1noc(C)c1CC(=O)N1CCc2sccc2C1 | 19.2
CC(=O)N1C[C@H]2CC[C@@H](C1)N(S(=O)(=O)c1ccccc1Cl)C2 | -7.2
CC(C)n1cc(S(=O)(=O)N2CCSCC2)cn1 | -28.8
O=C(NCC(O)COc1ccc(C(F)(F)F)cc1)Nc1nncs1 (configuration not stated) | 14.8
